Data from PubChem BioAssay (NCI).
This is part of a sample that, as a whole, favours compounds with a hit. Of some 79,000 tested, about 15% had one in any assay. Cut-off read from the data, not from the text of the source: active = growth inhibition above about 70%; inactive = the rest. Where a SMILES comes first, the peptide text is derived from it. The star is where a group is joined. Cbz = O=C(OCc1ccccc1)*

What was measured:
[1] = NCI Yeast Anticancer Drug Screen. Data for the rad50 strain (AID 155);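 note: 0% = growth of vehicle-only cultures of the same strain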; conditions: S. cerevisiae rad50 strain growth inhibition, hits give high values; at 50.0 µM unless noted
Summary of the method: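 A DNA repair-deficient yeast mutant serves as the test organism; compound-induced growth inhibition is calculated against vehicle-treated cells.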

[2] = NCI Yeast Anticancer Drug Screen. Data for the mec2-1 strain (AID 157); conditions: S. cerevisiae mec2-1 strain, hits give high values; at 50.0 µM unless noted
Summary of the method: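 Yeast mec2-1 mutant treated with compound. Readout: growth inhibition vs vehicle controls.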

[3] = NCI Yeast Anticancer Drug Screen. Data for the sgs1 mgt1 strain (AID 161);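 note: 0% = growth of cultures given vehicle only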; conditions: S. cerevisiae sgs1 mgt1 strain, hits give high values; at 50.0 µM unless noted
Summary of the method: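 Test agents were incubated with a DNA-repair-mutant yeast strain. Growth was then read and compared against vehicle-treated controls.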

[4] = NCI Yeast Anticancer Drug Screen. Data for the cln2 rad14 strain (AID 165);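 note: 0% = growth equal to vehicle treated cultures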; conditions: S. cerevisiae cln2 rad14 strain, hits give high values; at 50.0 µM unless noted
Summary of the method: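 cln2 rad14 yeast strain; compound exposure; growth inhibition read vs vehicle controls.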

[5] = NCI Yeast Anticancer Drug Screen. Data for the bub3 strain (AID 167); conditions: S. cerevisiae bub3 mutant strain, hits give high values; at 50.0 µM unless noted
Summary of the method: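 Inhibition values come from growth of compound-treated mutant yeast normalised to vehicle-treated controls.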

[6] = NCI Yeast Anticancer Drug Screen. Data for the mlh1 rad18 strain (AID 175); conditions: S. cerevisiae mlh1 rad18 strain growth inhibition, hits give high values; at 50.0 µM unless noted
Summary of the method: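 Yeast w/ defined DNA-repair lesions; compound exposure; growth vs vehicle controls → % inhibition.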

Measured: growth inhibition

CCCC(=O)Nc1ccc(C2=NNC(=O)C3CC23)cc1 (centres undefined)
inactive: [1] 31.2% | [2] 26.6% | [3] 33.5% | [4] -20% | [5] 27.9% | [6] 36.5%

CCc1ccc(NC(=O)c2ccccc2)cc1CC
inactive: [1] -11.3% | [2] -11% | [3] -2.5% | [4] -97.3% | [5] -4.05% | [6] -19.1%

O=C1OCC/C1=C/c1ccc(N=Nc2c(O)ccc3ccccc23)cc1
inactive: [1] 2.4% | [2] -6.05% | [3] 11.1% | [4] 5.5% | [5] 11.7% | [6] 7.05%

CCCC(c1ccc(N(C)C)cc1)c1ccc(N(C)C)cc1
inactive: [1] -5% | [2] -22% | [3] -2.75% | [4] 16.6% | [5] 29.3% | [6] -30%

COc1ccc(/C(=N/N)C(C)(C)C)cc1
inactive: [1] 5.8% | [2] -2.8% | [3] -7.95% | [4] -15.8% | [5] -1.6% | [6] -1.9%

Cc1cccc(NC(=O)C(=O)C(C(=O)c2ccc3ccccc3c2)C2OC(=O)c3ccccc32)c1C (centres undefined)
inactive: [1] -3.95% | [2] 4.75% | [3] 13.5% | [4] -59.5% | [5] 5.75% | [6] -6.75%

CCCCC(CC)OC(=O)c1ccccc1C (centres undefined)
inactive: [1] -8.05% | [2] -4.55% | [3] 0.5% | [4] -30.9% | [5] -1.4% | [6] -23.8%

COc1cc2c(c(OC)c1OC)-c1ccc(SC)c(=O)cc1[C@@H](NC(=O)CCl)CC2
inactive: [1] -2.1% | [2] 19.6% | [3] 0.5% | [4] 6.85% | [5] 16.6% | [6] 15.6%

COc1cc2c(cc1OC)C1CC3(CCN1CC2)CC(=O)NC3=O (centres undefined)
inactive: [1] -8.65% | [2] -5.5% | [3] -4.75% | [4] -78.8% | [5] -11.9% | [6] 1.35%

CC(=O)Nc1ccc(-c2nnc(SCC(=O)Nc3cccc([N+](=O)[O-])c3)o2)cc1
inactive: [1] -2% | [2] 5.15% | [3] 15.6% | [4] -17.5% | [5] -10.7% | [6] 0.4%

C=C(C)C(C)OC(=O)Nc1ccccc1 (centres undefined)
inactive: [1] 12.7% | [2] -3.05% | [3] -16.1% | [4] 7.4% | [5] -3.95% | [6] -37.5%

CCCCN(CCCC)CC(C(=O)Nc1ccc([N+](=O)[O-])cc1[N+](=O)[O-])/C(C)=N\NC(=S)NN (centres undefined)
inactive: [1] 3.55% | [2] -6.8% | [3] 44.7% | [4] 24.8% | [5] 16.2% | [6] 24.4%

COc1ccc(C(N2CCNCC2)N2CCNCC2)cc1
inactive: [1] 13.7% | [2] 6.3% | [3] 19.6% | [4] -30.1% | [5] -3.5% | [6] 48.3%

O=P1(NC23CC4CC(CC(C4)C2)C3)OC(CCl)=NC1c1ccc(C2N=C(CCl)OP2(=O)NC23CC4CC(CC(C4)C2)C3)cc1 (centres undefined)
inactive: [1] -56.6% | [2] -32.7% | [3] -34.3% | [4] -12.8% | [5] -35.1% | [6] -57.2%

O=[N+]([O-])c1ccc(/C(=C\c2ccc(-c3ccccc3)o2)S(=O)(=O)c2ccccc2)o1
inactive: [1] 26.2% | [2] -17.5% | [3] -5.1% | [4] 23.6% | [5] -1.2% | [6] 2.25%

Cc1nc2c(cnn2C)c(=O)n1C(C)C
inactive: [1] 3.3% | [2] -0.3% | [3] 3.8% | [4] -6.5% | [5] -11.3% | [6] 3.4%

Cc1ccnc(NC(=O)CCc2ccccc2)c1
inactive: [1] -11.8% | [2] -16.8% | [3] -10.3% | [4] -31.7% | [5] -13.2% | [6] -5.85%

Cc1nc2[nH]c(=O)[nH]c(=O)c2s1
inactive: [1] -5.65% | [2] 4.15% | [3] -1.25% | [4] -6.6% | [5] -10.8% | [6] -2.35%

CCOc1ccc2nc(NC(=O)C(=O)C(c3cnc4ccccc4n3)[N+](=O)[O-])sc2c1 (centres undefined)
inactive: [1] 23.6% | [2] -13.4% | [3] 24.4% | [4] 8.95% | [5] -22.4% | [6] 13.8%

Cn1cc(C(=O)c2ccccc2)cc(C(=O)c2ccccc2)c1=O
inactive: [1] -3.05% | [2] -12.1% | [3] -6.05% | [4] 1.5% | [5] -15.2% | [6] -36.5%

Nc1ncnc2c1ncn2CC(O)CN(CCO)CCO (centres undefined)
inactive: [1] 13.1% | [2] 7.95% | [3] -3.7% | [4] 8.2% | [5] -10.8% | [6] 18.6%

COC1CCC(/C=C(\C#N)C2CCC(C)CC2)CC1 (centres undefined)
inactive: [1] 18.3% | [2] 22.1% | [3] 43.9% | [4] 12.1% | [5] 30.2% | [6] 30.6%

CC1=NCC[N+]1(CCc1ccccc1)Cc1ccccc1 (centres undefined)
inactive: [1] 3.15% | [2] -5% | [3] -19.8% | [4] -26.9% | [5] -35% | [6] -11.7%

CN(C)c1ccc(S(=O)(=O)OC2C(C3COC(C)(C)O3)OC3OC(C)(C)OC32)cc1 (centres undefined)
inactive: [1] -8.5% | [2] 0.75% | [3] -8.7% | [4] -16.2% | [5] 3.25% | [6] 4.7%

CCCCC/C([O-])=C1/C(=O)N(c2ccccc2)N=C1C.CCCCC/C([O-])=C1/C(=O)N(c2ccccc2)N=C1C.[Cu+2]
inactive: [1] 2.1% | [2] 0.75% | [3] -13.7% | [4] -6.1% | [5] -2.75% | [6] 7.75%

CCCCOC(=O)C(O)Cc1ccoc1 (centres undefined)
inactive: [1] 5.25% | [2] -33.9% | [3] -17.9% | [4] 12.9% | [5] -14.4% | [6] -14.4%

COc1ccccc1-n1c(=O)c(N=Nc2ccc(Br)cc2)c(O)n(-c2ccccc2C)c1=S
inactive: [1] 49.1% | [2] 0.85% | [3] 44.7% | [4] -11.1% | [5] -2.45% | [6] 17.6%

Nc1nnc2nc(CC(=O)c3ccc(Cl)c(Cl)c3)/c(=C/C(=O)c3ccc(Cl)c(Cl)c3)n12
inactive: [1] 11.5% | [2] 12.3% | [3] -12.3% | [4] 17.2% | [5] 1.7% | [6] -10.2%

CCCCCCC/C=C/C1CC(=O)OC1=O (centres undefined)
inactive: [1] 18.4% | [2] 11.2% | [3] 9.55% | [4] 7.05% | [5] 4.05% | [6] 29.6%

COc1ccccc1-n1c(=O)c(N=Nc2ccc(C)cc2)c(O)n(-c2ccccc2C)c1=S
inactive: [1] -34.8% | [2] -10.5% | [3] -17.9% | [4] -44.1% | [5] 0% | [6] -37.5%

N#Cc1ccc2c(c1)-c1cc(C#N)ccc1C2c1ccccc1
inactive: [1] 8.95% | [2] -10.8% | [3] -3.45% | [4] -42.5% | [5] -4.8% | [6] -6.95%

COC(=O)c1ccc(Oc2nc3ccc(C(F)(F)F)cc3nc2-c2ccccc2)cc1
inactive: [1] -11.9% | [2] -31.9% | [3] 14.3% | [4] -34.1% | [5] -23.8% | [6] -19.1%

O=C(Cc1ccccc1)NC/C=N/O
inactive: [1] 26.5% | [2] -20% | [3] 10.2% | [4] -2% | [5] -43.1% | [6] -4.75%

CCOC(=O)CCC(NC(=O)C(Cc1ccccc1)NC(=O)OCc1ccccc1)C(=O)OCC (stereo not drawn) (Cbz-Phe-Glu(OEt)-OEt; configuration not given here)
inactive: [1] 3.9% | [2] -2.9% | [3] -0.2% | [4] -6.25% | [5] -7.85% | [6] -59.4%

Cc1c(C(=O)C/C(=N/NC(=O)C[n+]2ccccc2)C(=O)Nc2ccccc2)[n+](=O)c2ccccc2n1O
inactive: [1] -37.5% | [2] 0.2% | [3] -40.7% | [4] -0.7% | [5] -15.2% | [6] -31.4%

CCOC(=O)CC(c1ccccc1)C(C)(C(=O)OCC)C(=O)OCC (centres undefined)
inactive: [1] -18.3% | [2] -10.8% | [3] 14.8% | [4] 35.9% | [5] 14.2% | [6] -9.3%

CC1=C(C(=O)OC(C)(C)C)C(c2ccc([N+](=O)[O-])cc2)C(C(=O)OC(C)(C)C)=C(C)N1
inactive: [1] 0.2% | [2] -4.9% | [3] 3.85% | [4] 12.2% | [5] -12.8% | [6] 15.4%

CCCc1cc2c(cc1CC#N)OCO2
inactive: [1] -5.65% | [2] 19.4% | [3] -9.85% | [4] 2.4% | [5] -3.25% | [6] 17.6%

CS/C(=N\c1nccs1)NC(=O)c1cccc(Cl)c1
inactive: [1] 7.65% | [2] 20.4% | [3] 30.2% | [4] 18.8% | [5] 22.4% | [6] 10.8%
